Molecules are shown by their SMILES. The panel holds about 79,000 compounds, 15% with a hit somewhere; the sample as a whole holds those more often. A number with no mark means an inactive call. Activity calls are given as the source filed them. Rule as the data show it: active = growth inhibition above about 70%; inactive = the rest.

This assay is described as follows: NCI Yeast Anticancer Drug Screen. Data for the CLN2oe strain (AID 163).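 Also: 0% = growth of vehicle-only control cultures.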 The settings on record: S. cerevisiae CLN2oe strain, hits give high values. How it is done: Growth inhibition of yeast strains with defined genetic alterations is measured as a screen for potential anti-cancer activity. Selected strains with alterations in DNA damage repair or cell cycle control were exposed to compounds and growth inhibition was measured relative to vehicle treated controls. The strain used in this assay is CLN2oe

`CCOc1ccccc1N=Cc1c2ccccc2cc2ccccc12`: the growth inhibition runs as follows: (at 1.2 µM) 18%; (at 3.7 µM) 36%; (at 11.0 µM) 97% (active); (at 33.0 µM) 98% (active); (at 100.0 µM) 97% (active).

As for `NC1=NNC2(C(N)=N1)c1ccccc1-c1ccccc12`, the growth inhibition reads like this: (at 1.2 µM) 9%; (at 3.7 µM) 15%; (at 11.0 µM) 21%; (at 33.0 µM) 39%; (at 100.0 µM) 97% (active).

`O=C1/C(=C/c2ccccc2)CCCC1CN1CCCCC1` (stereo not given): the growth inhibition by setting is: (at 1.2 µM) 40%; (at 3.7 µM) 59%; (at 11.0 µM) 67%; (at 33.0 µM) 80% (active); (at 100.0 µM) 83% (active).

Take `c1ccc2c(c1)sc1c3cnccc3ccc21`: the growth inhibition (at 1.2 µM) is 4%; the growth inhibition (at 3.7 µM) was 8%; the growth inhibition (at 11.0 µM) was 1%; the growth inhibition (at 33.0 µM) is 5%; the growth inhibition (at 100.0 µM) was 8%.

Regarding `CNC(=O)OCc1c(COC(=O)NC)c2n(c1C)-c1ccc(OC)cc1CCC2`, the growth inhibition is -12% (at 1.2 µM); -16% (at 3.7 µM); -5% (at 11.0 µM); 87% (active) (at 33.0 µM); 100% (active) (at 100.0 µM).

On to `CC(O)=NC(Cc1ccc2ccccc2c1)C(O)=NC(Cc1ccc(Cl)cc1)C(O)=NC(Cc1c[nH]c2ccccc12)C(O)=NC(CO)C(O)=NC(Cc1ccc(O)cc1)C(O)=NC(CCCN=C(N)N)C(O)=NC(CC(C)C)C(O)=NC(CCCN=C(N)N)C(=O)N1CCCC1C(O)=NC(C)C(=N)O` (stereo not given), for which the growth inhibition runs as follows: (at 1.2 µM) -4%; (at 3.7 µM) 0%; (at 11.0 µM) 3%; (at 33.0 µM) 19%; (at 100.0 µM) 32%.

`c1ccc(CCN2CCc3ccccc3C2)cc1`: the growth inhibition (at 1.2 µM) is -3%; the growth inhibition (at 3.7 µM) was -9%; the growth inhibition (at 11.0 µM) was 12%; the growth inhibition (at 33.0 µM) was 28%; the growth inhibition (at 100.0 µM) was 41%.

With `O=C(O)Cc1cc(F)ccc1C(=O)O`, the growth inhibition (at 1.2 µM) is 1%; the growth inhibition (at 3.7 µM) is 4%; the growth inhibition (at 11.0 µM) was 12%; the growth inhibition (at 33.0 µM) is 7%; the growth inhibition (at 100.0 µM) was 12%.

These data come from PubChem BioAssay (NCI).
